# Measured values as given in PMC5540273 (PLoS ONE, 2017).
# “And” between values parts separate entries of the source, which are not always exact repeats. Identical values can stand only once. Like-named read-outs stand apart in the source and are kept apart here.
# Legend:
# [1] = system: T1, VPS34; settings: concentration: 1 μM, replicates: in singlicate, n = 1
# T1 construct: gene PIK3C3
# [2] = system: VRK2; settings: concentration: 1 μM, replicates: in singlicate; n = 1
# [3] = system: WEE1; settings: concentration: 1 μM, replicates: in singlicate; n = 1
# [4] = system: WEE2; settings: concentration: 1 μM, replicates: in singlicate, n = 1
# [5] = system: WNK1; settings: concentration: 1 μM, replicates: in singlicate, n = 1
# [6] = system: WNK2; settings: concentration: 1 μM, replicates: in singlicate; n = 1
# [7] = system: WNK3; settings: concentration: 1 μM, replicates: in singlicate, n = 1
# [8] = system: WNK4; settings: concentration: 1 μM, replicates: in singlicate, n = 1
# [9] = system: T2, YANK1; settings: concentration: 1 μM, replicates: in singlicate, n = 1
# T2 construct: gene STK32A
# [10] = system: T3, YANK2; settings: concentration: 1 μM, replicates: in singlicate, n = 1
# T3 construct: gene STK32B
# [11] = system: T4, YANK3; settings: concentration: 1 μM, replicates: in singlicate, n = 1
# T4 construct: gene STK32C
# [12] = system: T5, YES; settings: concentration: 1 μM, replicates: in singlicate, n = 1
# T5 construct: gene YES1
# [13] = system: T6, YSK1; settings: concentration: 1 μM, replicates: in singlicate, n = 1
# T6 construct: gene STK25
# [14] = system: T7, YSK4; settings: concentration: 1 μM, replicates: in singlicate, n = 1
# T7 construct: gene MAP3K19
# [15] = system: ZAK; settings: concentration: 1 μM, replicates: in singlicate, n = 1
# [16] = system: ZAP70; settings: concentration: 1 μM, replicates: in singlicate, n = 1
# [17] = system: T8, p38-alpha; settings: concentration: 1 μM, replicates: in singlicate; n = 1
# T8 construct: gene MAPK14
# [18] = system: T9, p38-beta; settings: concentration: 1 μM, replicates: in singlicate; n = 1
# T9 construct: gene MAPK11
# [19] = system: p38-delta; settings: concentration: 1 μM, replicates: in singlicate, n = 1
# [20] = system: T10, p38-gamma; settings: concentration: 1 μM, replicates: in singlicate, n = 1
# T10 construct: gene MAPK12
# 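Note: KINOMEscan kinase panel screen.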
smiles,measurement,setting,value
Cl.Cl.Cl.Fc1ccc(-c2ncn(C3CCNCC3)c2-c2ccnc(Nc3ccccc3)n2)cc1 [SB-238039],%Inh,[1]; 1 µM,44% and 8%
same,%Inh,[2],100%
same,%Inh,[3],0%
same,%Inh,[4]; 1 µM,0% and 24%
same,%Inh,[5]; 1 µM,30% and 0%
same,%Inh,[6],0%
same,%Inh,[7]; 1 µM,26% and 0%
same,%Inh,[8]; 1 µM,30% and 0%
same,%Inh,[9]; 1 µM,95.6% and 93.7%
same,%Inh,[10]; 1 µM,94.1% and 88%
same,%Inh,[11]; 1 µM,58% and 48%
same,%Inh,[12]; 1 µM,22% and 26%
same,%Inh,[13]; 1 µM,10% and 0%
same,%Inh,[14]; 1 µM,39% and 0%
same,%Inh,[15]; 1 µM,11% and 0%
same,%Inh,[16]; 1 µM,12% and 14%
same,%Inh,[17],100%
same,%Inh,[18],100%
same,%Inh,[19]; 1 µM,98.6% and 99.7%
same,%Inh,[20]; 1 µM,93.1% and 100%
COc1ccc(Nc2nccc(N3CCC(NC(=O)Nc4cccc(C(C)=O)c4)C3)n2)cc1 (centres unmarked) [GSK1379731],%Inh,[1],31%
same,%Inh,[2],95.1%
same,%Inh,[3],6%
same,%Inh,[4],0%
same,%Inh,[5],4%
same,%Inh,[6],6%
same,%Inh,[7],28%
same,%Inh,[8],0%
same,%Inh,[9],0%
same,%Inh,[10],0%
same,%Inh,[11],0%
same,%Inh,[12],0%
same,%Inh,[13],0%
same,%Inh,[14],7%
same,%Inh,[15],0%
same,%Inh,[16],0%
same,%Inh,[17],0%
same,%Inh,[18],0%
same,%Inh,[19],42%
same,%Inh,[20],0%
COC(=O)Nc1nc2cc(Oc3ccc(NC(=O)Nc4cc(F)ccc4F)cc3)ccc2[nH]1.Cl [GW701424],%Inh,[1],0%
same,%Inh,[2],30%
same,%Inh,[3],1%
same,%Inh,[4],9%
same,%Inh,[5],12%
same,%Inh,[6],0%
same,%Inh,[7],48%
same,%Inh,[8],58%
same,%Inh,[9],0%
same,%Inh,[10],0%
same,%Inh,[11],0%
same,%Inh,[12],11%
same,%Inh,[13],13%
same,%Inh,[14],53%
same,%Inh,[15],98.8%
same,%Inh,[16],71%
same,%Inh,[17],37%
same,%Inh,[18],0%
same,%Inh,[19],29%
same,%Inh,[20],13%
Cl.Nc1ncnc2occ(-c3ccc(NC(=O)Nc4cc(C(F)(F)F)ccc4F)cc3)c12 [SB-707548],%Inh,[1],5%
same,%Inh,[2],0%
same,%Inh,[3],10%
same,%Inh,[4],6%
same,%Inh,[5],4%
same,%Inh,[6],11%
same,%Inh,[7],28%
same,%Inh,[8],13%
same,%Inh,[9],0%
same,%Inh,[10],17%
same,%Inh,[11],7%
same,%Inh,[12],60%
same,%Inh,[13],50%
same,%Inh,[14],99.9%
same,%Inh,[15],42%
same,%Inh,[16],19%
same,%Inh,[17],86%
same,%Inh,[18],63%
same,%Inh,[19],93.4%
same,%Inh,[20],96.8%
O=C(Nc1n[nH]c2cc(-c3cccc(F)c3)ccc12)C1CC1 [SB-735464],%Inh,[1],0%
same,%Inh,[2],23%
same,%Inh,[3],0%
same,%Inh,[4],4%
same,%Inh,[5],28%
same,%Inh,[6],0%
same,%Inh,[7],36%
same,%Inh,[8],22%
same,%Inh,[9],0%
same,%Inh,[10],0%
same,%Inh,[11],0%
same,%Inh,[12],1%
same,%Inh,[13],0%
same,%Inh,[14],82%
same,%Inh,[15],8%
same,%Inh,[16],0%
same,%Inh,[17],1%
same,%Inh,[18],7%
same,%Inh,[19],0%
same,%Inh,[20],15%
Nc1nccc(-c2c(-c3ccc(F)cc3)ncn2C2CCN(CC(F)(F)F)CC2)n1 [SB-236560],%Inh,[1],58%
same,%Inh,[2],31%
same,%Inh,[3],0%
same,%Inh,[4],0%
same,%Inh,[5],0%
same,%Inh,[6],17%
same,%Inh,[7],35%
same,%Inh,[8],0%
same,%Inh,[9],22%
same,%Inh,[10],0%
same,%Inh,[11],0%
same,%Inh,[12],8%
same,%Inh,[13],0%
same,%Inh,[14],0%
same,%Inh,[15],0%
same,%Inh,[16],49%
same,%Inh,[17],96.6%
same,%Inh,[18],11%
same,%Inh,[19],8%
same,%Inh,[20],0%
O=c1cc(N2CCOCC2)nc2n(Cc3cccc4ccccc34)ccn12 [GSK2333389],%Inh,[1],98%
same,%Inh,[2],0%
same,%Inh,[3],13%
same,%Inh,[4],12%
same,%Inh,[5],2%
same,%Inh,[6],0%
same,%Inh,[7],0%
same,%Inh,[8],0%
same,%Inh,[9],1%
same,%Inh,[10],0%
same,%Inh,[11],38%
same,%Inh,[12],2%
same,%Inh,[13],0%
same,%Inh,[14],15%
same,%Inh,[15],3%
same,%Inh,[16],0%
same,%Inh,[17],0%
same,%Inh,[18],0%
same,%Inh,[19],16%
same,%Inh,[20],0%
Cc1ccc(C(=O)NCC(N)=O)cc1-n1c(C)cc(OCc2ccc(F)cc2F)c(Br)c1=O,%Inh,[1],0%
same,%Inh,[2],0%
same,%Inh,[3],3%
same,%Inh,[4],17%
same,%Inh,[5],0%
same,%Inh,[6],5%
same,%Inh,[7],0%
same,%Inh,[8],0%
same,%Inh,[9],0%
same,%Inh,[10],10%
same,%Inh,[11],6%
same,%Inh,[12],16%
same,%Inh,[13],0%
same,%Inh,[14],0%
same,%Inh,[15],24%
same,%Inh,[16],0%
same,%Inh,[17],100%
same,%Inh,[18],100%
same,%Inh,[19],18%
same,%Inh,[20],8%
COCCNC(=O)c1ccc(-c2cc(C(=O)NC3CC3)cc(F)c2C)cc1 [GW868318],%Inh,[1],9%
same,%Inh,[2],37%
same,%Inh,[3],3%
same,%Inh,[4],5%
same,%Inh,[5],31%
same,%Inh,[6],0%
same,%Inh,[7],23%
same,%Inh,[8],21%
same,%Inh,[9],1%
same,%Inh,[10],25%
same,%Inh,[11],22%
same,%Inh,[12],4%
same,%Inh,[13],0%
same,%Inh,[14],33%
same,%Inh,[15],23%
same,%Inh,[16],0%
same,%Inh,[17],100%
same,%Inh,[18],94%
same,%Inh,[19],0%
same,%Inh,[20],29%
O=c1cc(N2CCOCC2)nc2n(Cc3cccc(F)c3)ccn12 [GSK2297430],%Inh,[1],93.9%
same,%Inh,[2],0%
same,%Inh,[3],0%
same,%Inh,[4],9%
same,%Inh,[5],0%
same,%Inh,[6],12%
same,%Inh,[7],8%
same,%Inh,[8],3%
same,%Inh,[9],7%
same,%Inh,[10],14%
same,%Inh,[11],22%
same,%Inh,[12],16%
same,%Inh,[13],0%
same,%Inh,[14],33%
same,%Inh,[15],0%
same,%Inh,[16],0%
same,%Inh,[17],43%
same,%Inh,[18],0%
same,%Inh,[19],22%
same,%Inh,[20],0%
